Assay results from PubChem BioAssay (NCATS).
Records with an inconclusive call do not appear. Calls of active or inactive are those of the source. Calls come from the whole dose curve; as a rule, active = well fitted curve in the direction sought with a large enough effect; inconclusive = small, poorly fitted or top-dose-only effect, or another doubt; inactive = no such curve, though single readings can be large; an effect the other way counts as inactive or inconclusive.

assay: Cytometric Cell-Based qHTS for Inhibitors of the mTORC1 Signaling Pathway in MEF (Tsc2-/-, p53-/-) Cells (AID 2660); settings: mTORC1 pathway cytometry; series mostly up to 38.3 µM; activity change, negative = inhibition: at the top concentration;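 note: percent of cells above a phospho-rpS6 to PI ratio cutoff in each well; plate controls were DMSO for no effect and rapamycin for full effect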
How it was run: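 Percent of cells positive for normalized phospho-S6 staining is reported, with the cutoff set from rapamycin (7.5 nM) versus DMSO wells. Tsc2-/-, p53-/- MEFs received compound for 24 hrs.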

Structure (SMILES) | activity change, negative = inhibition
CCCC(=O)NCCc1c2n(c3ccc(OC)cc13)CCCc1ccccc1-2 | 5.08% (inactive)
NC(N)=NC(N)=Nc1ccccc1 | -1.63% (inactive)
COc1cc(/C=C(\C#N)C(=O)Nc2nnc(C(F)(F)F)s2)ccc1OCc1ccc(C(F)(F)F)cc1C(F)(F)F | 2.47% (inactive)
CC(C)(C)c1cc(/C=C(\C#N)C(N)=S)cc(C(C)(C)C)c1O | 4.15% (inactive)
CN(C)CCCc1cc(C(=O)Nc2ccc(-c3ccncc3)cc2)ccc1O | 0.093% (inactive)
C=C(C)C1CC=C(C(=O)O)CC1 (stereo unspecified) | -2.72% (inactive)
Oc1ccc(/C=C/c2ccc(/C=C/c3ccc(O)cc3)c(Br)c2)cc1 | 1.32% (inactive)
N[C@@H](Cc1ccc(F)cc1)C(=O)O | 6.24% (inactive)
CCCCCCC/C=C\CCCCCCCCC(=O)O | 7.18% (inactive)
C=C1C[C@@]23CC[C@H]4[C@@](C)(CCC[C@@]4(C)C(=O)OC4OC(CO)C(O)C(O)C4O)[C@@H]2CC[C@]1(OC1OC(CO)C(O)C(O)C1OC1OC(CO)C(O)C(O)C1O)C3 (stereo partly specified) | -0.35% (inactive)
CCc1ccc2c(-c3cccc(Cl)c3)nc(=O)n(CC)c2n1 | 1.18% (inactive)
OC[C@H]1O[C@H](n2cnc3c(N[C@H]4CCC[C@@H]4O)ncnc32)[C@H](O)[C@@H]1O | 6.95% (inactive)
c1ccc2c(c1)CCC[C@H]2Nc1nc2ccccc2[nH]1 | -3.88% (inactive)
COc1cc(/C=C(\C#N)C(=O)c2ccc(O)c(O)c2)cc(I)c1O | -8.88% (inactive)
CCCC[C@@]1(C2CCCC2)Cc2cc(OCC(=O)O)c(Cl)c(Cl)c2C1=O | 7.9% (inactive)
COc1ccc(C(=O)NCc2cccnc2)cc1C(=O)NCc1cccnc1 | -7.6% (inactive)
c1ccc(CN2CCC3(CCCc4ccccc43)CC2)cc1 | -5.96% (inactive)
CC(C)(C)NCC(O)COc1cccc2[nH]c(=O)[nH]c12 (stereo unspecified) | 8.08% (inactive)
CC(C)(C)c1ccc(/C=C/C(=O)Nc2ccc3c(c2)OCCO3)cc1 | 1.19% (inactive)
CN(CC[C@@H](Oc1ccc(C(F)(F)F)cc1)c1ccccc1)CC(=O)O | -0.587% (inactive)
CC[n+]1c(/C=C/C=C2/N(C)c3ccccc3C2(C)C)sc2ccccc21 | -0.12% (inactive)
Nc1ccc(-c2nc3ccc(-c4nc5ccc(N)cc5[nH]4)cc3[nH]2)cc1 | 2.74% (inactive)

assay: High Content Imaging Cell-Based qHTS for Inhibitors of the mTORC1 Signaling Pathway in MEF (Tsc2-/-, p53-/-) Cells (AID 2666); settings: series mostly up to 38.3 µM;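 note: percent of cells scored positive for phospho-rpS6 Ser235/236 immunostaining by imaging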; note: potency is the fitted concentration of half-maximal effect
How it was run: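 Read-out: % positive cells per well, with thresholds from highest- and lowest-signal wells, based on phospho-rpS6 (Ser235/236) intensity normalized to Hoechst nuclear stain. Cells: Tsc2-/-, p53-/- MEFs carrying empty vector; compound 24 hrs, 37 degree Celsius.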

Structure (SMILES) | Potency | outcome
COc1ccc(NC(=O)c2ccc(-c3ccc(-c4noc(C)n4)cc3C)cc2)cc1N1CCN(C)CC1 | 16.5 µM (active) | 
CC(C)NC[C@H](O)COc1ccc(CC(N)=O)cc1 |  | inactive
COC(=O)[C@H](NC(=O)c1cc(-c2ccccc2)nc2ccccc12)c1ccccc1 |  | inactive
Cc1cccc(C2CN(C)CCc3c2cc(O)c(O)c3Cl)c1 (stereo unspecified) |  | inactive
N#Cc1cc([N+](=O)[O-])c2sc(C(N)=O)[n+]([O-])c2c1 | 18.5 µM (active) | 
CCC1(O)CC2CN(CCc3c([nH]c4ccccc34)[C@@](C(=O)OC)(c3cc4c(cc3OC)N(C)C3[C@]45CCN4CC=C[C@@](CC)([C@@H](OC(C)=O)[C@]3(O)C(=O)OC)[C@H]45)C2)C1 (stereo partly specified) |  | inactive
CN(C)S(=O)(=O)c1ccc2c(c1)/C(=C/c1cc3c([nH]1)CCCC3)C(=O)N2 |  | inactive
CC(C)NCC(O)COc1ccc(CC(N)=O)cc1 (stereo unspecified) |  | inactive
Nc1nc2ccc(Cl)cc2c2nc(-c3ccco3)nn12 |  | inactive
